Results filed as inconclusive are left out. Activity calls are given as the source filed them. Calls follow the shape of the dose curve; as a rule, active = well fitted curve in the direction sought with a large enough effect; inconclusive = small, poorly fitted or top-dose-only effect, or another doubt; inactive = no such curve, though single readings can be large or run the other way.

Consider 40 compounds from PubChem BioAssay (NCATS).
% is scaled to controls: 0 for no effect and ±100 for the full control effect; potency is read from the fitted curve at half-maximal effect.

A short description of the test: qHTS Assay for Identifying Gametocytocidal Compounds (AID 743244).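 As to max response: actives lower the fluorescent signal which means gametocytes are killed.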 The note with it: P. falciparum 3D7 stage III-V gametocytes, alamarBlue, 72 h; max response: active compounds read low. The text has this: Malaria cases and deaths have dropped 50% in 29 countries since 2000 due to the combined effects of long-lasting insecticidal bednets, indoor residual spraying, and artemisinin-based combination therapies (ACTs). This success has raised hopes for malaria eradication and consequently stimulated interest in developing new reagents that block gametocyte transmission such as novel and safe gametocytocidal drugs. However, previous drug development efforts have focused primarily on the asexual parasites that cause symptoms, but not malaria transmission. Consequently, patients can remain infectious for weeks after the clearance of asexual parasites and clinical symptoms. To be transmitted from person to person via a mosquito, the parasites must switch from asexual to sexual development and produce male and female gametocytes. Malaria gametocytes consist of five stages (I, II, III, IV and V). The late stage gametocytes (III, IV and V) are difficult to be cultured in vitro and the long lifespan of mature gametocytes allows them being transmitted from host to mosquitoes unless they are completely eliminated by gametocytocidal agents. To identify gametocytocidal compounds which are capable of killing late stage P. falciparum gametocytes, a high throughput gametocyte viability assay was employed. This assay uses oxidoreduction indicator, alamarBlue, as a general measure of metabolic activity of gametocytes. Within live cells, the nonfluorescent resazurin is reduced to resorufin, a bright red fluorescence dye. Fluorescence decreases upon treatment of gametocytocidal compounds. P. falciparum gametocyte (3D7 strain) was used in this study.
The 1536-well gametocycidal viability assay was based on the previous method of Tanaka et al. Stage III-V gametocytes were tested against three compound libraries, including 4265 compounds from NCGC pharmaceutical collection, 400 from Malaria Box library, and 550 from an internal collection of kinase inhibitors. Briefly, 2.5 ul/well incomplete medium was dispensed into each well of 1,536-well plates using the Multidrop Combi followed by 23 nl compound transferring using the NX-TR Pintool (WAKO Scientific Solutions, San Diego, CA). Then, 2.5 ul/well of gametocytes was dispensed with a seeding density of 20,000 cells/well using the Multidrop Combi. The assay plates were incubated for 72 h at 37C with 5% CO2. After addition of 5 ul/well of 2X AlamarBlue dye (Life Technologies, cat. no. DAL1100), the plates were incubated for 24 h at 37C with 5% CO2 and then were read in a fluorescence detection mode (Ex = 525 nm, Em = 598 nm) on a ViewLux plate reader (PerkinElmer).
A general note: Quantitative high-throughput screening tests each substance at several concentrations.
Consider `O=c1cc(-c2ccccc2F)[nH]c2cc3c(cc12)OCO3`, for which the max response is 15.8% (inactive).

`O=C1NC(=O)c2cc(Nc3ccccc3)c(Nc3ccccc3)cc21`: the max response was 5.21% (inactive).

With `CC1=C(C(=O)O)N2C(=O)[C@@H](NC(=O)C(N)C3=CCC=CC3)[C@H]2SC1` (stereo not given in full), the max response was 5.72% (inactive).

As to `Nc1ccc(N2C(=O)c3ccccc3C2=O)c(Cl)c1`, the max response was 6.35% (inactive).

Turning to `Cn1cc(C(F)(F)F)nc1-c1ccc(OCC(O)CNCCOc2ccc(O)c(C(N)=O)c2)cc1` (stereo not given), the max response was 26.1% (inactive).

With `NC(N)=N[C@@H](CCC(=O)O)C(=O)O`, the max response was -1.42% (inactive).

For the compound `CCC(=O)N1CCN(C(=O)c2ccccc2)CC1`, the max response is 9.08% (inactive).

`CCCCCCCCCC(=O)NC(CN1CCOCC1)[C@H](O)c1ccccc1` (stereo not given in full): the Potency was 3.55 µM (active).

On to `N=S(=O)(O)Cc1noc2ccccc12`, for which the max response was 7.99% (inactive).

Turning to `N=C(N)c1ccccc1`, the max response is 17.2% (inactive).

Turning to `CCCCCC[C@@H]([C@@H](C)O)n1cnc2c(N)ncnc21`, the max response was 12% (inactive).

`CC(=O)NNC(=O)N1Cc2ccccc2Oc2ccc(Cl)cc21`: the max response was 7.75% (inactive).

With `N=C(N)c1ccc(OCCCCCOc2ccc(C(=N)N)cc2)cc1` (tested in a mixture with another compound), the Potency was 0.562 µM (active).

Turning to `NC1C=CC=C(C(=O)O)C1` (stereo not given), the max response is -5.22% (inactive).

Turning to `CCCc1c(-c2ccc(O)cc2)nn(-c2ccc(O)cc2)c1-c1ccc(O)cc1`, the max response was 23.6% (inactive).

For the compound `CCCn1c(=O)c2[nH]c(C3CCCC3)nc2n(CCC)c1=O`, the max response was 13.8% (inactive).

`Nc1ncnc2c1ncn2C1CCCC1`: the max response was 29.2% (inactive).

As for `CCCCCCCCCCCCCCSCC(=O)O`, the max response was 30.8% (inactive).

Consider `COc1cc(/C=C(\C#N)C(=O)c2ccc(O)c(O)c2)cc(I)c1O`, for which the max response was 9.56% (inactive).

As to `CC(C)[C@@H]1CC[C@@H](C)C[C@@H]1P(=O)(c1ccccc1)c1ccccc1`, the max response was 7.79% (inactive).

Consider `O=c1[nH]c(=S)[nH]c(-c2ccccc2)c1Cc1c(O)ccc2ccccc12`, for which the max response was 1.54% (inactive).

For `Nc1ccc2c3c(cccc13)C(=O)NC2=O`, the max response was 4.5% (inactive).

Regarding `N[C@H](C(=O)O)[C@H](O)C(=O)O`, the max response is 13.2% (inactive).

`Nc1ccc(-c2ccc3ccccc3n2)cc1`: the max response was 11.1% (inactive).

With `C=C(C)C1CC=C(C(=O)O)CC1` (stereo not given), the max response was 19.6% (inactive).

`c1ccc2nc(C3=NCCN3)ccc2c1`: the max response is 12% (inactive).

On to `CC(C)C[C@H](NC(=O)C1OC1C(=O)O)C(=O)NCCCCN=C(N)N` (stereo not given in full), for which the max response is -4.29% (inactive).

For `OCC1NCC(O)C(O)C1O` (stereo not given), the max response was 29.9% (inactive).

Turning to `CC(N)(C(=O)O)c1ccc(C(=O)O)cc1` (stereo not given), the max response is 12% (inactive).

Take `CC(=O)/C(C)=N/O`: the max response was -4.63% (inactive).

`CN[C@H](CC(=O)O)C(=O)O`: the max response was 19.8% (inactive).

In the case of `O=[N+]([O-])c1cccc2cn[nH]c12`, the max response was 8.31% (inactive).

On to `N=C(N)SCCN`, for which the max response is -1.63% (inactive).

Take `O=C(O)[C@H]1NCCC[C@H]1C(=O)O`: the max response was 8.68% (inactive).

`CC[C@H](NC(=O)c1c(C)c(-c2ccccc2)nc2ccccc12)c1ccccc1`: the max response is 5.87% (inactive).

On to `CCn1c(=O)[nH]c2cc(Cl)c(Cl)cc21`, for which the max response is 24.6% (inactive).

Turning to `CNCCc1cnc(CCC(c2ccccc2)c2ccccc2)[nH]1`, the Potency was 1.26 µM (active).

As to `COc1ccccc1N1CCN(CCCCNC(=O)c2ccc3ccccc3c2)CC1`, the max response is 17.6% (inactive).

Consider `COc1ccc(C(=O)NCc2cccnc2)cc1C(=O)NCc1cccnc1`, for which the max response was 22.9% (inactive).

Take `CCN(CC)CCCCCCCCOC(=O)c1cc(OC)c(OC)c(OC)c1`: the max response was 31.2% (inactive).
